NPSR antag – qHTS Assay for Antagonists of the Neuropeptide S Receptor: cAMP Signal Transduction. Q6W5P4. CHO-NPSR cells, cAMP TR-FRET, antagonist mode. Potency, µM (doses to about 38.3 µM), most hits filed as inhibitors. 220,000 tested, 1% active; also: nearly all actives have a fitted effect of over 50% in size
HPGD inh – qHTS Assay for Inhibitors of HPGD (15-Hydroxyprostaglandin Dehydrogenase); 15-hydroxyprostaglandin dehydrogenase [NAD(+)] (Homo sapiens), P15428; 150,000 tested, 4.3% active; purified HPGD, NADH fluorescence kinetic, PGE2 substrate; AID 894, 2007; Potency, µM, most hits filed as inhibitors; active = well fitted inhibition curve with a large enough effect, not every such curve was filed as active; inconclusive = small, poorly fitted or top-dose-only effect, or another doubt; inactive = no such curve, though single readings can be large or run the other way
Target sequence (P15428 whole entry, looked up): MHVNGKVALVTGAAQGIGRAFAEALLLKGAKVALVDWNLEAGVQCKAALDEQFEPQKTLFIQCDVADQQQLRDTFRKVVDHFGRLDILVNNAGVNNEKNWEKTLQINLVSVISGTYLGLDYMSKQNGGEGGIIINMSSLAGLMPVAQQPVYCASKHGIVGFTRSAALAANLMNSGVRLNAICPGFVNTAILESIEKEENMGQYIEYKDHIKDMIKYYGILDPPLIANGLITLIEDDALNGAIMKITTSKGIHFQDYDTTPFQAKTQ
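20 nM HPGD preincubated 15 min at room temperature with compound in 50 mM Tris-HCl pH 8, 0.01% Tween 20. Started with 1 mM NAD+ and 30 uM prostaglandin E2; NADH fluorescence (360/450 nm) read 5 times over 30-s intervals, last minus first.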
PNC assembly inh – High Content Assay for Compounds that inhibit the Assembly of the Perinucleolar Compartment; PC3M PTB-GFP, PNC prevalence imaging, 16 h; stronger effect = lower value; activity change (PNC), negative = inhibition, % at 10 µM; 140,000 tested, 3.1% active;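 active = readout at or below -70, meaning at least 70% loss of cells showing the perinucleolar compartment, a nuclear body marking cancer cells; inconclusive = readout between -30 and a set limit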
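PC3M cells stably expressing PTB-GFP, 750–1000 cells/well, treated 16 h at 37 °C with compound (23 nl of library stock), in duplicate. After paraformaldehyde fixation and Hoechst stain, imaged at 20x; PNC prevalence scored by image analysis.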
ALDH1A1 block – qHTS Assay for Inhibitors of Aldehyde Dehydrogenase 1 (ALDH1A1); Aldehyde dehydrogenase 1A1 (Homo sapiens), P00352; Purified ALDH1A1, NADH fluorescence, propionaldehyde substrate; Potency, µM (top dose mostly 75.3 µM), most hits filed as inhibitors; 220,000 tested, 7.3% active; AID 1030, 2008; active = well fitted inhibition curve with a large enough effect, not every such curve was filed as active; inconclusive = small, poorly fitted or top-dose-only effect, or another doubt; inactive = no such curve, though single readings can be large or run the other way
IMPase cell inh – qHTS Assay for Identifying the Cell-Membrane Permeable IMPase Inhibitors. CHO-M1 cells, IP1 accumulation, HTRF TR-FRET ratio. inhibition (IP1 accumulation), % at 46.1 µM. 120,000 tested, under 10 active; active = well fitted curve in the direction sought with a large enough effect in the signal ratio, not every such curve was filed as active; inconclusive = small, poorly fitted or top-dose-only effect, or a change in a side signal; inactive = no such curve, though single readings can be large or run the other way; the % refers to the signal ratio;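 also: cells stimulated with carbachol in lithium chloride buffer; higher means more IMPase inhibition seen as more IP1 and lower FRET ratio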
Target sequence (P97697 whole entry, looked up): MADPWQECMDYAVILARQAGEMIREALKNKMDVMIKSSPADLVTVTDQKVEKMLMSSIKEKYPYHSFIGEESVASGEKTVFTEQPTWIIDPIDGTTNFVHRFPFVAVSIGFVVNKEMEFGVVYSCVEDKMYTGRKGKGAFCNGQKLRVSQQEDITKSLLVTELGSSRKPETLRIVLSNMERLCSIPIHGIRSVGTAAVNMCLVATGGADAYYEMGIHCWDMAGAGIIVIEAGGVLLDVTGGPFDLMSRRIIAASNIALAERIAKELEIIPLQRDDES
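Cellular IMPase inhibition is scored as a rise in cytosolic IP1, detected by competitive TR-FRET between d2-labelled IP1 and a europium anti-IP1 antibody. M1-expressing CHO cells were stimulated with carbachol for 30 min at 37C, with lithium (50 mM LiCl) present in the buffer.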
IMPase Li inh – qHTS Assay for Identifying the Cell-Membrane Permeable IMPase Inhibitors: Potentiation with Lithium | CHO-M1 cells, IP1 TR-FRET (IP-One), carbachol + lithium | Potency, µM (titrated, usually from 59.4 µM), hits mostly inhibitors | 210,000 tested, 0.35% active;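 also: IP1 builds up when IMPase is blocked and the TR-FRET signal falls; nearly all actives have a fitted effect of over 50% in size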
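Steps: plate 2000 CHO-M1 cells per well and culture 16–30 h; add compound and lithium; incubate 30 min, 37C; add d2-IP1 tracer and Eu cryptate anti-IP1 antibody in lysis buffer; read after 10 min at room temperature.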
A number is an active result; [ ] = another dose, or the depositor's remark. Hits are enriched below; roughly 11% of the tested compounds scored in any of these assays. Unless noted, calls follow the shape of the dose curve; as a rule, active = well fitted curve in the direction sought with a large enough effect; inconclusive = small, poorly fitted or top-dose-only effect, or another doubt; inactive = no such curve, though single readings can be large; an effect the other way counts as inactive or inconclusive.

For O=C(NC(=S)Nc1ccc(S(=O)(=O)Nc2nccs2)cc1)c1ccccc1 the results were NPSR antag inactive, HPGD inh inactive, PNC assembly inh inconclusive, ALDH1A1 block 31.6µM and IMPase Li inh inactive.
CN1CC=C2C(C#N)=C(N)C(C#N)(C#N)[C@H](c3cccc(Cl)c3)C2C1 (some centres not stated) was read as NPSR antag inactive, HPGD inh inconclusive, PNC assembly inh inconclusive, ALDH1A1 block inconclusive, IMPase cell inh inactive and IMPase Li inh inactive.
Screening O=C(CS(=O)(=O)Cc1ccccc1)Nc1nc2c(s1)CCCC2 returned NPSR antag inactive, HPGD inh inactive, PNC assembly inh inconclusive, ALDH1A1 block inconclusive, IMPase cell inh inactive and IMPase Li inh inactive.
`COc1ccc(N=c2ssnc2Cl)cc1` gave NPSR antag inactive, HPGD inh 2.8µM, PNC assembly inh inactive, ALDH1A1 block 1.8µM, IMPase cell inh inactive and IMPase Li inh inactive.
For O=C1CS/C(=N/N=C/c2ccccc2)N1Cc1ccco1 the results were NPSR antag inactive and ALDH1A1 block 11µM.
Screening Cc1ccc(NCc2nnc(SCC(=O)c3ccccc3)n2Cc2ccco2)c(C)c1 returned NPSR antag inconclusive, HPGD inh inactive, PNC assembly inh inconclusive, ALDH1A1 block 10µM, IMPase cell inh inactive and IMPase Li inh inactive.
For COC(CNC(=O)c1ccc2c(c1)nc(C)n2-c1ccc(F)c(F)c1)OC the results were NPSR antag inactive, HPGD inh 11µM, PNC assembly inh -91, ALDH1A1 block inactive, IMPase cell inh inactive and IMPase Li inh inactive.
O=C(NC(=S)Nc1ccccc1N1CCCC1)c1ccc(F)cc1 was read as NPSR antag inconclusive, ALDH1A1 block 7.5µM and IMPase Li inh inactive.
Screening CCOC(=O)c1c(C)c(C(=O)Nc2ccc3c(c2)OCCO3)c(C)n1C returned NPSR antag inactive, HPGD inh inactive, PNC assembly inh inactive, ALDH1A1 block inactive, IMPase cell inh inactive and IMPase Li inh inactive.
Screening COc1ccccc1NC(=S)NC(=O)CCCOc1ccc(Cl)cc1Cl returned NPSR antag inactive, HPGD inh inactive, PNC assembly inh inactive, ALDH1A1 block 11µM, IMPase cell inh inactive and IMPase Li inh inactive.
`CCN(Cc1ccccc1)C(=O)C1CCC(CNc2c(N3CCOCC3)c(=O)c2=O)CC1` (configuration not stated) gave NPSR antag inactive, HPGD inh 25µM, PNC assembly inh inactive, ALDH1A1 block inactive, IMPase cell inh inactive and IMPase Li inh inactive.
CN(C)c1ccc(C(C(=O)NC(C)(C)C)N(C(=O)c2csnn2)C2CC2)cc1 (configuration not stated) was read as NPSR antag inactive, HPGD inh inconclusive, PNC assembly inh -96, ALDH1A1 block 5.6µM, IMPase cell inh inactive and IMPase Li inh inactive.
`CCCCOc1ccc(C(=O)N(Cc2ccc(C(C)C)cc2)C2CCS(=O)(=O)C2)cc1` (configuration not stated) gave IMPase cell inh inactive.
`COc1ccc(-c2nc3c(c4c2C[C@H](c2ccccc2)OC4)CN(C(=O)Cc2cccs2)CC3)c(C)c1` gave HPGD inh inactive, ALDH1A1 block 3.98µM and IMPase Li inh inactive.
For CCN(CC)C(=O)C1CCN(S(=O)(=O)c2ccc(-n3cnnn3)cc2)CC1 the results were NPSR antag inactive, ALDH1A1 block inconclusive and IMPase Li inh inactive.
Screening CCc1ccc(C(=O)NN(C(=O)c2ccc(CC)cc2)C(C)(C)C)cc1 returned NPSR antag inactive, HPGD inh 25µM, PNC assembly inh inactive, ALDH1A1 block inactive and IMPase Li inh inactive.
COc1ccc([C@@H](C)c2cc3c(cc2O)OCO3)cc1 was read as HPGD inh inactive, ALDH1A1 block inactive[13.5 µM] and IMPase Li inh inactive.
For O=C(CSc1cn(CCNC(=O)c2cccs2)c2ccccc12)NC1CCCC1 the results were NPSR antag inactive, HPGD inh 20µM, PNC assembly inh inactive, ALDH1A1 block inconclusive, IMPase cell inh inactive and IMPase Li inh inactive.
Screening CCOC(=O)CN1C(=O)C2(OCCCO2)c2ccccc21 returned NPSR antag inactive, HPGD inh inactive, PNC assembly inh inactive, ALDH1A1 block 8.9µM, IMPase cell inh inactive and IMPase Li inh inactive.
Screening CC(Sc1ccsc1[N+](=O)[O-])C(=O)NCCc1ccc(Cl)cc1 (configuration not stated) returned NPSR antag inactive, HPGD inh inactive, PNC assembly inh inactive, ALDH1A1 block 3.2µM, IMPase cell inh inactive and IMPase Li inh inactive.
COc1ccccc1C(=O)OCC(=O)c1cccc([N+](=O)[O-])c1 was read as NPSR antag inactive, HPGD inh inactive, PNC assembly inh inactive, ALDH1A1 block inactive and IMPase Li inh inactive.
`CCN1CCN(c2cc(C)c3cc(NC(=S)N4CCN(c5ccccc5)CC4)ccc3n2)CC1` gave NPSR antag inactive, ALDH1A1 block inconclusive and IMPase Li inh inactive.
`Oc1ccc2ccccc2c1C=Nc1ccccc1-c1nc2ccccc2[nH]1` gave NPSR antag inconclusive, HPGD inh inconclusive, PNC assembly inh inactive, ALDH1A1 block inconclusive, IMPase cell inh inactive and IMPase Li inh inactive.
Cc1csc(NC(=O)CSc2ccc3nnc(CCNS(=O)(=O)c4ccccc4)n3n2)n1 was read as NPSR antag inactive, HPGD inh inactive, PNC assembly inh inactive, ALDH1A1 block inactive and IMPase Li inh inactive.
Screening O=C(CC1SC(=Nc2ccc3c(c2)OCCO3)NC1=O)Nc1ccc(F)cc1F (configuration not stated) returned NPSR antag inactive and ALDH1A1 block inconclusive.
For CCOC(=O)Cc1csc(SCC(=O)Nc2sc3c(c2C(N)=O)CCC3)n1 the results were NPSR antag inactive, HPGD inh 17.8µM, PNC assembly inh inactive, ALDH1A1 block inconclusive, IMPase cell inh inactive and IMPase Li inh inactive.

Screens (PubChem)
